IDE inh: human IDE inhibitors in live cells, primary screen, fluorescence polarization, HEK cells, FAbetaB substrate; FAbetaB cleavage; inhibition, % at 5.59 µM; 320,000 tested, 0.41% active; AID 434962, 2010;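 active = percent inhibition above the average of all tested compounds plus 3 SD, set per screening campaign, cut at about 16% in these data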;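 note: IDE supplied by intact live HEK cells; FP after avidin binding of uncleaved biotin substrate so inhibition keeps polarization high; 0% = DMSO wells and 100% = 60 µM reference IDE inhibitor Ii1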
IDE cell activ: human IDE activators in live cells, primary screen, fluorescence polarization, HEK cells, FAbeta-B substrate. FAbeta-B cleavage; 0% vehicle, 100% cell-free pure enzyme wells. activation, % at 5.96 µM. 340,000 tested, 0.073% active;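 active = activation above the mean of all tested compounds plus 3 SD, set per screening campaign, cut at about 17% in these data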
MEX-5 binding: MEX-5 zinc finger RNA-binding disruptors – biochemical, C. elegans, fluorescence polarization, MLPCN library, primary screen; Zinc finger protein mex-5 (Caenorhabditis elegans), Q9XUB2; 300,000 tested, 0.38% active; AID 1832, 2009; MEX-5/FITC-TCR2 RNA binding; active compounds read low; activity score (negative = inhibition of binding), % at 10 µM;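 active = inhibition past about -25% in most replicates, and total fluorescence under double the plate's negative control median, limit read from the data; inconclusive = replicates evenly split on the limit, or fluorescence at least double controls; inactive = too little inhibition in most replicates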;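 note: 0% = DMSO and -100% = 5 µM competing unlabeled TCR2 RNA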
GLD-1 RNA inh: GLD-1/TGE RNA complex disruptors, primary screen, biochemical, fluorescence polarization; Female germline-specific tumor suppressor gld-1 (Caenorhabditis elegans), Q17339; purified GLD-1 + fluorescein TGE RNA; inhibition, % at 5.96 µM; 320,000 tested, 0.44% active;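 active = percent inhibition above a per-plate cutoff, the plate mean of test compounds plus 3 SD, cut at about 30% in these data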;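 note: 0% = DMSO wells with GLD-1 and probe and 100% = wells lacking GLD-1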
Target sequence (Q17339 whole entry, looked up): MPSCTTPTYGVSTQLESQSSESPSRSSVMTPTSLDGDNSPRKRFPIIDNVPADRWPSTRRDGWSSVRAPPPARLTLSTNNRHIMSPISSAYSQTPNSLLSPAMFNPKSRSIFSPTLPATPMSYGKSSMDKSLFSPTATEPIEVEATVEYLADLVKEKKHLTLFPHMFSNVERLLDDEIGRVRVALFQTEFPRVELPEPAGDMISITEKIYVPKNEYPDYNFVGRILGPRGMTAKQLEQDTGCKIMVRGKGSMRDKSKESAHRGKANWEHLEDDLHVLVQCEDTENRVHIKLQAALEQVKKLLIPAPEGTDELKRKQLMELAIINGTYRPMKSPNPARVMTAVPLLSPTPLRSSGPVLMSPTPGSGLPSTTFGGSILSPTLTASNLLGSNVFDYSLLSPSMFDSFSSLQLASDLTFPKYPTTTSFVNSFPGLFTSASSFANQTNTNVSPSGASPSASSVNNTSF
Bcl-xL primary: inhibitors of human Bcl-xL, primary screen, biochemical, fluorescence polarization, HTS; GST-Bcl-xL / FITC-Bim BH3 peptide fluorescence polarization; inhibition, % at 10.9 µM; AID 2129, 2009; Bcl-2-like protein 1 (Homo sapiens), Q07817; 320,000 tested, 0.7% active;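 active = inhibition above the mean of all tested compounds plus 3 SD, cutoff set per campaign, cut at about 30% in these data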;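 note: 0% = DMSO wells and 100% = unlabeled Bim-BH3 peptide competitor; inhibitors lower millipolarization by displacing the labeled peptide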
Target sequence (Q07817 whole entry, looked up): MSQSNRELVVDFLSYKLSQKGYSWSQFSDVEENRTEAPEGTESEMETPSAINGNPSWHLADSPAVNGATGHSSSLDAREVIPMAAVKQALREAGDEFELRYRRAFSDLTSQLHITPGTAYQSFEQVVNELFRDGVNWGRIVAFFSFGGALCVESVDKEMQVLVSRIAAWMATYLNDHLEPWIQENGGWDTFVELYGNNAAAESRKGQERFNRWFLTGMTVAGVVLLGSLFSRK
MCL1-BIM inh: inhibitors of MCL1 binding to BIM-BH3, primary screen, biochemical, fluorescence polarization; Induced myeloid leukemia cell differentiation protein Mcl-1 (Homo sapiens), Q07820; GST-MCL1 / FITC-Bim-BH3 fluorescence polarization; inhibition, % at 10.9 µM; 320,000 tested, 0.68% active; AID 2057, 2009;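 active = inhibition above the mean inhibition of all tested compounds plus 3 SD, set per campaign, cut at about 40% in these data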;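 note: 0% = DMSO wells and 100% = unlabeled Bim-BH3 peptide control; higher means more loss of mP so more displacement of Bim peptide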
IDE cell inh cf: human IDE inhibitors in live cells, confirmation, fluorescence polarization, HEK cells, FAbetaB substrate. 1,200 tested, 51% active. FAbetaB cleavage. shares compounds with IDE inh. inhibition, % at 5.59 µM;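 active = mean inhibition across triplicate wells above the cutoff set by the earlier primary insulin-degrading enzyme screen, cut at about 16% in these data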;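 note: 0% = DMSO wells and 100% = 60 µM reference IDE inhibitor Ii1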
HEK cytotox: cytotoxicity in HEK cells, cytotoxicity control for IDE inhibitor project, cell-based, luminescence; shares compounds with IDE inh; HEK293 cytotoxicity, ATP luminescence; inhibition, % at 5.59 µM; 1,200 tested, 28% active; in the data active = inhibition above about 22%;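 note: 0% = vehicle wells and 100% = reference cytotoxic drug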
* = called active by the depositor; ? = inconclusive; nt = no result given. Most compounds without a hit are left out; they make up all but 1.5% or so of the library.

SMILES	IDE inh	IDE cell activ	MEX-5 binding	GLD-1 RNA inh	Bcl-xL primary	MCL1-BIM inh	IDE cell inh cf	HEK cytotox
O=C1C(=Cc2ccco2)C(=O)c2ccccc21	10.3	2.6	-0.4	9.2	14.3	18.4	nt	nt
Cc1ccc(C(=O)C(OC(=O)CNC(=O)c2ccc(Cl)cc2)c2ccccc2)cc1 (stereo not given)	17.4*	3.0	1.3	-0.9	0.4	-0.5	1.1	10.3
Oc1[nH]c(=S)sc1/C=C1\C(c2ccccc2)=Nc2ccccc21	17.8*	-14.1	0.7	-120.5	-40.6	-73.0	14.5	9.0
COc1ccc(-c2cc(-c3ccc(OC)c(OC)c3)n[nH]2)c(O)c1	17.4*	-4.2	-2.0	9.2	-0.3	6.2	8.3	14.0
CSc1ncccc1C(=O)NCC(c1cccs1)N1CCOCC1 (stereo not given)	-2.5	0.5	2.9	5.8	2.2	2.5	nt	nt
CCOc1ccccc1C(=O)NCC(=O)OCC(=O)N1CCCC1	9.6	3.7	nt	1.0	nt	nt	nt	nt
COc1ccc(N=Cc2nc(-c3ccccc3)oc2OC(=O)c2ccccc2)cc1	0.2	4.1	-1.5	1.5	0.4	-1.6	nt	nt
CCOC(=O)C1=c2/c(=C/c3ccncc3)c(N)c(C(=O)OC)n2C(=O)C(c2ccncc2)S1 (stereo not given)	-0.6	-0.2	-2.9	-2.6	2.4	-9.2	nt	nt
N#Cc1cc(C(=O)c2ccccc2O)cn(-c2nccs2)c1=O	38.5*	-50.5	?	54.2*	32.3*	14.6	61.4*	13.7
Cc1ccccc1-c1ccc(/C=C2/SC(N3CCOCC3)=NC2=O)o1	4.4	2.7	?	-65.2	22.7	-4.0	nt	nt
S=c1nccc(-c2ccc3c(c2)CCO3)[nH]1	30.3*	-23.2	-3.1	-2.1	15.5	2.8	5.6	14.2
Cc1cc(NC(=O)COC(=O)C2CC2)ccc1Br	3.4	3.3	nt	-4.5	-4.6	-0.1	nt	nt
O=C(O)CC12CC3CC(C1)CC(n1ncc(NCc4ccc(F)cc4Cl)c(Cl)c1=O)(C3)C2	27.8*	-15.4	-1.8	2.6	0.8	-2.7	21.3*	5.3
O=C(NCC1CCCO1)c1cccc2c1C(=O)c1ccc(N3CCC(Cc4ccccc4)CC3)cc1S2(=O)=O (stereo not given)	50.3*	-44.2	nt	6.2	nt	nt	83.0*	50.0*
O=C(CSc1ccccc1F)NCC(c1cccs1)N1CCOCC1 (stereo not given)	-2.0	5.1	nt	11.1	nt	nt	nt	nt
COC(=O)CCC(=O)N1CCCC(CO)(Cc2ccccc2F)C1 (stereo not given)	8.1	1.5	-0.6	7.3	-0.1	-11.1	nt	nt
CCn1cc(/C=C/c2cc[n+](C)cc2)c2ccccc21	52.5*	-15.8	?	65.7*	40.7*	22.6	83.3*	78.9*
COc1ccc(-c2nnc3ccc(SCC(=O)Nc4nc5ccccc5s4)nn23)cc1OC	18.4*	-23.9	-1.3	8.6	10.8	7.6	4.7	11.3
Cc1c(Cl)cccc1NC(=O)N1CCCN(c2nc(-c3ccccc3)ns2)CC1	17.2*	-11.6	2.8	-1.8	-1.0	-5.5	1.8	50.7*
CC1CCC(NC(=O)CCNC(=O)c2ccccc2)CC1 (stereo not given)	5.6	1.2	3.0	-0.8	-0.6	-3.0	nt	nt
COc1ccc(Nc2nc(-c3sc(C)nc3C)cs2)c(OC)c1	20.6*	-8.0	-1.0	11.0	0.3	2.4	5.2	62.2*
O=C(N/N=C/c1cccc(O)c1)c1ccc(COc2ccc3c(c2)CCC3)o1	18.2*	-2.9	-0.9	-0.8	6.1	11.2	2.9	8.2
Cc1cc(C)cc(C(=O)N/N=C/c2ccoc2)c1	4.8	-1.0	0.5	-2.5	5.5	1.1	nt	nt
CCCN1C(=O)/C(=C/c2ccc(C)o2)NC1=S	-1.5	nt	-4.8	13.5	27.6	34.0	nt	nt
NC(=O)c1nsc(C(=O)N(c2cccc(F)c2)C(C(=O)NCC2CCCO2)c2ccc3ncccc3c2)c1N (stereo not given)	-0.4	-3.8	-0.7	4.0	-0.9	2.0	nt	nt
SMILES	IDE inh	IDE cell activ	MEX-5 binding	GLD-1 RNA inh	Bcl-xL primary	MCL1-BIM inh	IDE cell inh cf	HEK cytotox
O=C(CNC(=O)c1ccc(Oc2ccccc2)cc1)OCc1ccc(Br)cc1	28.1*	-20.6	1.5	0.1	-2.4	-2.5	6.4	4.5
COC(=O)CCC(=O)OC1(C)C(=O)C2=CN(Cc3ccc4c(c3)OCO4)C(c3ccc(OC)cc3)=CC2=C(Br)C1=O (stereo not given)	3.3	0.6	-2.0	-0.6	11.6	5.8	nt	nt
CC(C)C(=O)Nc1ccc(S(=O)(=O)Nc2nccc(/C=C/c3ccccc3)n2)cc1	1.3	2.4	-1.4	4.7	6.3	2.1	nt	nt
CCCc1cc(=O)oc2c3c(cc(OCC(=O)NCc4ccncc4)c12)OC(C)(C)CC3	22.8*	-25.3	-0.3	2.3	2.4	0.8	8.3	25.2*
O=C1/C(=C/c2ccco2)CCc2ccccc21	2.4	-1.2	2.4	5.1	8.3	13.0	nt	nt
Cc1cc(Cl)ccc1OCCCC(=O)OCC(=O)c1c(N)n(C)c(=O)n(C)c1=O	4.6	-2.7	2.6	-3.8	1.7	-8.2	nt	nt
CN(C)S(=O)(=O)c1ccc(C(=O)OCC(=O)c2ccc(OC(F)F)cc2OC(F)F)cc1	-4.2	1.4	2.8	12.6	4.6	3.8	nt	nt
CCN(CC)c1ccc2cc(C=O)c(=O)oc2c1	90.5*	-68.9	?	-124.1	-42.8	-97.8	67.3*	12.2
O=C(Nc1cccc(-n2cnnn2)c1)c1cccc(Cl)c1	18.3*	-10.7	-0.2	1.6	2.9	5.7	11.6	13.1
Cc1ccc(/C(O)=C2\C(=O)C(=O)N(Cc3cccnc3)C2c2ccccc2[N+](=O)[O-])cc1 (stereo not given)	2.1	-0.4	1.8	9.3	10.9	9.4	nt	nt
CCn1c(C)cc(/C=C2/SC(=S)N(CC(=O)O)C2=O)c1C	39.6*	-33.6	21.1	-69.4	-25.5	-41.1	36.2*	4.6
O=C(Cc1ccc([N+](=O)[O-])cc1)c1ccc(O)cc1O	4.8	5.5	-1.7	6.4	2.1	1.9	nt	nt
COc1cc(/C=C/C(=O)c2ccc3c(c2)OCO3)cc(Cl)c1O	160.4*	-203.2	0.6	-48.2	-15.9	-25.4	88.0*	12.5
CCN(C(=O)C1CCCN(c2ncnc3c2nc2n3CCCCC2)C1)c1cccc(Cl)c1 (stereo not given)	5.4	4.0	-0.2	4.2	7.7	4.8	nt	nt
CN1CCN(CCP(=O)(c2ccccc2)c2ccccc2)CC1	5.1	-1.0	2.2	-1.8	-1.7	-1.8	nt	nt
